Consider seven molecules from PubChem BioAssay (EPA / NIEHS).

Active and inactive are the calls of the source. Rule for the calls: active = hit-call score of the fitted dose curve at least 0.9, where 1 is the maximum; inactive = score below 0.9.

The nature of assay [1]: ATG_CRE_CIS: Attagene CIS-FACTORIAL HepG2 Assay for human cAMP Responsive Element (CRE) binding protein 3 (AID 2282926). The conditions noted are these: HepG2 CRE cis-reporter, Attagene multiplexed mRNA; actives raise or lower the signal. The method in brief: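 Induced reporter mRNA from a CRE cis element, measured in HepG2 among many multiplexed units at 24 h. Detection used RT-PCR plus capillary electrophoresis of fluorescent fragments; DMSO served as negative control.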

Assay [2] addresses CCAAT/enhancer-binding protein beta (Homo sapiens) (UniProt P17676). In words: ATG_C_EBP_CIS: Attagene CIS-FACTORIAL HepG2 Assay for human CCAAT/Enhancer Binding Protein (C/EBP) beta (AID 2282927). The conditions noted are these: HepG2 Attagene cis-factorial transcription factor reporter; actives raise or lower the signal. The method in brief:
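Changes in reporter mRNA, rather than exogenous chimeric receptor activity, reflect native C/EBP signalling in transfected HepG2 cells dosed for 24 h; transcripts are detected by RT-PCR and capillary electrophoresis.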

Assay [3] can be described thus: ATG_DR4_LXR_CIS: Attagene CIS-FACTORIAL HepG2 Assay for human Liver X Receptor (LXR), DR4 submotif (AID 2282929). The conditions noted are these: HepG2 Attagene DR4 cis-reporter, mRNA transcription; actives raise or lower the signal. The method in brief:
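Cells were transfected with multiple reporter transcription units, exposed to chemicals for 24 hours, then lysed for RNA. Reporter mRNA induction was measured by RT-PCR with capillary electrophoresis detection and fitted in both directions relative to DMSO.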

A short description of assay [4]: ATG_AP_1_CIS: Attagene CIS-FACTORIAL HepG2 Assay for human Activator Protein 1 (AP-1) (AID 2282931). To be noted: HepG2 Attagene cis-factorial AP-1 reporter mRNA; actives raise or lower the signal. The method in brief: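 Endogenous transcription-factor activity in human HepG2 liver cells is read through a cis-promoter reporter transcript, sampled 24 h after dosing. Detection uses RT-PCR with capillary electrophoresis; values come from bidirectional fitting relative to DMSO.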

The nature of assay [5]: ATG_AP_2_CIS: Attagene CIS-FACTORIAL HepG2 Assay for human Activator Protein 2 (AP-2) (AID 2282932). The conditions noted are these: HepG2 AP-2 cis-reporter, Attagene transcription factor profiling; actives raise or lower the signal. The method in brief: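 Transiently transfected HepG2 cells are exposed to chemical for 24 h. Reporter transcripts are then measured as fluorescence following RT-PCR and capillary separation, and gain- or loss-of-signal is fitted relative to DMSO.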

Assay [6] in a line: ATG_BRE_CIS: Attagene CIS-FACTORIAL HepG2 Assay for human Bone Morphogenetic Protein (BMP) Response Element (BRE) (AID 2282933). The conditions noted are these: HepG2 BMP response element reporter, Attagene transcription factor profiling; actives raise or lower the signal. The method in brief:
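Transient MRTU transfection of human HepG2 liver cells; 24 h compound treatment; total RNA isolated, reverse-transcribed, PCR-amplified, 6-FAM labelled, HpaI-cut, capillary electrophoresis. DMSO = negative control/baseline, bidirectional fit.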

For assay [7], the target named is Retinoic acid receptor alpha (Homo sapiens) (UniProt P10276). As to the kind of experiment: ATG_DR5_RAR_CIS: Attagene CIS-FACTORIAL HepG2 Assay for human Retinoic Acid Receptor Alpha (RARE), DR5 submotif (AID 2282934). The conditions noted are these: HepG2 Attagene cis-factorial RARE DR5 reporter, mRNA; actives raise or lower the signal. The method in brief:
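HepG2, transient cis-reporter transfection, 24 h exposure. mRNA readout: RT-PCR, FAM label, HpaI cut, capillary electrophoresis. DMSO baseline, gain/loss fitting.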

The target of assay [8] is Transcription factor E2F1 (Homo sapiens) (UniProt Q01094). As to the kind of experiment: ATG_E2F_CIS: Attagene CIS-FACTORIAL HepG2 Assay for human E2F Transcription Factor 1 (AID 2282935). To be noted: HepG2 Attagene cis-reporter, E2F reporter RNA transcripts; actives raise or lower the signal. The method in brief: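 Fluorescent RT-PCR products, digested with HpaI for 2 h at 37 C, are separated by capillary electrophoresis. Source RNA comes from transfected HepG2 cultures treated for 24 h.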

Assay [9] can be described thus: ATG_E_Box_CIS: Attagene CIS-FACTORIAL HepG2 Assay for human Enhancer Box (E-box) (AID 2282936). To be noted: HepG2 E-box cis-reporter transcription, actives raise or lower the signal. The method in brief: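 Fluorescent reporter fragments separated by capillary electrophoresis gave the signal; mRNA came from HepG2 cells transfected with cis-element reporters and treated 24 h. Curves fitted bidirectionally relative to DMSO controls.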

Assay [10] is described as follows: ATG_M_61_CIS: Attagene CIS-FACTORIAL HepG2 Assay for M61 Transcription Factor (Internal Marker) (AID 2282937). To be noted: HepG2 Attagene CIS-FACTORIAL M61 internal marker reporter; actives raise or lower the signal. The method in brief:
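Cells were transfected with reporter units under cis-regulatory promoters, treated with chemicals for 24 h, then lysed for RNA. Reporter transcripts were quantified by RT-PCR and capillary electrophoresis, and activity was fitted bidirectionally against DMSO.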

Assay [11] can be described thus: ATG_EGR_CIS: Attagene CIS-FACTORIAL HepG2 Assay for human Early Growth Response 1 (EGR1) (AID 2282938). To be noted: HepG2 Attagene CIS-FACTORIAL EGR reporter mRNA; actives raise or lower the signal. The method in brief: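 Endogenous TF activity in HepG2 liver cells was gauged through cis-promoter reporter constructs transiently transfected. After 24 h dosing, reporter mRNA was quantified by RT-PCR and capillary electrophoresis, and curves fitted in both directions versus DMSO.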

Assay [12] in a line: ATG_M_19_CIS: Attagene CIS-FACTORIAL HepG2 Assay for M19 Transcription Factor (Internal Marker) (AID 2282939). To be noted: HepG2 Attagene CIS-FACTORIAL M19 internal marker reporter; actives raise or lower the signal. The method in brief: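 Transfect HepG2 with MRTU reporter library → dose chemical, 24 h → isolate total RNA, reverse-transcribe with oligo(dT) → PCR, 6-FAM label, HpaI cut (2 h, 37 C) → capillary electrophoresis. Bidirectional fit vs DMSO.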

Assay [13] is described as follows: ATG_ERE_CIS: Attagene CIS-FACTORIAL HepG2 Assay for Estrogen Response Element (ERE) (AID 2282940). The conditions noted are these: HepG2 ERE cis-reporter, Attagene RNA transcript; actives raise or lower the signal. The method in brief: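 Transient MRTU transfection of human HepG2; cis-element promoters; 24 h dosing; total RNA → RT (oligo dT) → PCR → 6-FAM primer extension → HpaI digest → CE fluorescence. Bidirectional fit, DMSO baseline.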

Assay [14] deals with Hepatocyte nuclear factor 3-beta (Homo sapiens) (UniProt Q9Y261). As to the kind of experiment: ATG_FoxA2_CIS: Attagene CIS-FACTORIAL HepG2 Assay for human Forkhead box A2 (FOXA2) (AID 2282942). To be noted: HepG2 cis-reporter transcription factor activity, 24 h; actives raise or lower the signal. The method in brief: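 Endogenous transcription factor activity was read in HepG2 cells carrying transiently transfected cis-promoter reporter units. After 24 h dosing, reporter mRNA was quantified by RT-PCR and capillary electrophoresis, and values fitted bidirectionally versus DMSO.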

The nature of assay [15]: ATG_FoxO_CIS: Attagene CIS-FACTORIAL HepG2 Assay for human Forkhead box O (FoxO) (AID 2282943). To be noted: HepG2 Attagene cis-reporter, FoxO element, mRNA; actives raise or lower the signal. The method in brief: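 Human hepatoma HepG2 cells carry transiently introduced reporter transcription units controlled by cis promoter elements. Chemical treatment lasted 24 h, and mRNA signal was compared with DMSO.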

A short description of assay [16]: ATG_GATA_CIS: Attagene CIS-FACTORIAL HepG2 Assay for human GATA Binding Protein (AID 2282944). The conditions noted are these: HepG2 GATA cis-element reporter, Attagene multiplex mRNA; actives raise or lower the signal. The method in brief:
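Transient MRTU transfection, HepG2, 24 h compound exposure. Total RNA → oligo(dT) RT → PCR → 6-FAM primer extension → HpaI cut → CE. Bidirectional fit vs DMSO.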

Assay [17] can be described thus: ATG_GLI_CIS: Attagene CIS-FACTORIAL HepG2 Assay for human Zinc Finger Protein GLI1 (AID 2282945). To be noted: HepG2, Attagene cis-factorial reporter mRNA, GLI element; actives raise or lower the signal. The method in brief: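 Bidirectional curve fits relative to DMSO, using reporter mRNA levels from RT-PCR plus capillary electrophoresis. Cells were HepG2 transiently carrying cis-regulated reporter constructs, harvested 24 h after dosing.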

For assay [18], the target named is Aryl hydrocarbon receptor (Homo sapiens) (UniProt P35869). As to the kind of experiment: ATG_Ahr_CIS: Attagene CIS-FACTORIAL HepG2 Assay for human Aryl Hydrocarbon Receptor (Ahr) (AID 2282930). To be noted: HepG2 AhR cis-factorial reporter transcription; actives raise or lower the signal. The method in brief: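 HepG2, transient MRTU (cis) transfection, 24 h exposure. RNA → cDNA → PCR → 6-FAM primer extension → HpaI 2 h 37 C → CE. Fit: bidirectional, DMSO baseline.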

The nature of assay [19]: ATG_Ets_CIS: Attagene CIS-FACTORIAL HepG2 Assay for human Erythroblast Transformation Specific (ETS) (AID 2282941). To be noted: HepG2 ETS cis-reporter transcription, actives raise or lower the signal. The method in brief: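 Bidirectional fit versus DMSO of reporter mRNA signal, detected by RT-PCR and capillary electrophoresis in HepG2 cells transiently transfected with cis-element reporters and dosed 24 h.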

Transcription factor E2F1 (Homo sapiens), sequence (Q01094 whole entry, looked up): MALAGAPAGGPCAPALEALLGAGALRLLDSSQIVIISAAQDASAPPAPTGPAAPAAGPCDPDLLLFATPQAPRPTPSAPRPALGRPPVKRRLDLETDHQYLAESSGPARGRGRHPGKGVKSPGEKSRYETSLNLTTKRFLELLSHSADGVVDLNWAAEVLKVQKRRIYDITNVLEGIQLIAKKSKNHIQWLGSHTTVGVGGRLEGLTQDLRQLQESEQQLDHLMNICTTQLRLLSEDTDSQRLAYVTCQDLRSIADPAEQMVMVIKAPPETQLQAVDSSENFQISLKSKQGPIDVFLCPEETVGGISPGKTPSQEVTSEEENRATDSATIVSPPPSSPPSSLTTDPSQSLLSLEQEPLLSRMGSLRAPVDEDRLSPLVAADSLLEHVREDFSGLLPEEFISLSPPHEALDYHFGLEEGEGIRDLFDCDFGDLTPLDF
Hepatocyte nuclear factor 3-beta (Homo sapiens), sequence (Q9Y261 whole entry, looked up): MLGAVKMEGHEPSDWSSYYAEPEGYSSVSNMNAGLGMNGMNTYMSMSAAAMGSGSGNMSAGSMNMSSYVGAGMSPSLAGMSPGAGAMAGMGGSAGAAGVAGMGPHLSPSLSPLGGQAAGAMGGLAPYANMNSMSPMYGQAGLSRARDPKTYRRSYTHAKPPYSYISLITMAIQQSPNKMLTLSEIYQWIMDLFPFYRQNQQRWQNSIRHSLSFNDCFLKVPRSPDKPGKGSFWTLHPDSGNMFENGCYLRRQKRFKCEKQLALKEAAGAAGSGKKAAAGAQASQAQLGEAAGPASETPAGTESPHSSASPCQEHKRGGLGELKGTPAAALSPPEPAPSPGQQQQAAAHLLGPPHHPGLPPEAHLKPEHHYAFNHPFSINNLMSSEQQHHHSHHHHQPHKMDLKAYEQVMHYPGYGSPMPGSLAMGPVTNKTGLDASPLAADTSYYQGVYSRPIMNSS
CCAAT/enhancer-binding protein beta (Homo sapiens), sequence (P17676 whole entry, looked up): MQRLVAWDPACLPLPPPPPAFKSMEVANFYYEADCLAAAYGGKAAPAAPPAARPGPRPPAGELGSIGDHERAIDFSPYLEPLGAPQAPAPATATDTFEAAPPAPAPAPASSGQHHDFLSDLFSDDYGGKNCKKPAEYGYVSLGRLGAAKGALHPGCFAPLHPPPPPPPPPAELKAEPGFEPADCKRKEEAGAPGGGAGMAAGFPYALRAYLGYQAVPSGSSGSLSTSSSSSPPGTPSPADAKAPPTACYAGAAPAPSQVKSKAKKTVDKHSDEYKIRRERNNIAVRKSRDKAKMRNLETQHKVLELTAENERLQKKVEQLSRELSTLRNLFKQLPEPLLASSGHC
Aryl hydrocarbon receptor (Homo sapiens), sequence (P35869 whole entry, looked up): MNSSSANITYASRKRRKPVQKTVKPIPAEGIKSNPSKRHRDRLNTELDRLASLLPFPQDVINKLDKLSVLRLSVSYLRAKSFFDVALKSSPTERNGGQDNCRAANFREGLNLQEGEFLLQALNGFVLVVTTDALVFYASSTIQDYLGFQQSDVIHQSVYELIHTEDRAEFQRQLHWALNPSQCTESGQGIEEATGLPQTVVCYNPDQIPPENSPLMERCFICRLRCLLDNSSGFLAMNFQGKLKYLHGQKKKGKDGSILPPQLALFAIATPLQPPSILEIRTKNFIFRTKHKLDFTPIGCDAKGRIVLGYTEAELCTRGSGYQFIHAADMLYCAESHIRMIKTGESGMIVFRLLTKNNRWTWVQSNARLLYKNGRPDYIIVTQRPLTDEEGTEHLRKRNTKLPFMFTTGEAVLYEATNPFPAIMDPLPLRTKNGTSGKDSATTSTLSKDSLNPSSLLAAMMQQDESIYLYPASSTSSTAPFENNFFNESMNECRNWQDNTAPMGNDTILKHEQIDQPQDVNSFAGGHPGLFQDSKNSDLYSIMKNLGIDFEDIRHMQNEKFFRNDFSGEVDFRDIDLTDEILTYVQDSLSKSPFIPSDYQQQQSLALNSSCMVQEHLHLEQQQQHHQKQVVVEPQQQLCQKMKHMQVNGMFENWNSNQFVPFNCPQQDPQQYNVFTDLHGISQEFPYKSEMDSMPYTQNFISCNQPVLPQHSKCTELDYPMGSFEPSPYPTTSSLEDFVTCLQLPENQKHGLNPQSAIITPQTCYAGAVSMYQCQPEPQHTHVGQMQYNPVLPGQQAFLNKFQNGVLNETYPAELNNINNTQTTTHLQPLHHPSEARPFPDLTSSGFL
Retinoic acid receptor alpha (Homo sapiens), sequence (P10276 whole entry, looked up): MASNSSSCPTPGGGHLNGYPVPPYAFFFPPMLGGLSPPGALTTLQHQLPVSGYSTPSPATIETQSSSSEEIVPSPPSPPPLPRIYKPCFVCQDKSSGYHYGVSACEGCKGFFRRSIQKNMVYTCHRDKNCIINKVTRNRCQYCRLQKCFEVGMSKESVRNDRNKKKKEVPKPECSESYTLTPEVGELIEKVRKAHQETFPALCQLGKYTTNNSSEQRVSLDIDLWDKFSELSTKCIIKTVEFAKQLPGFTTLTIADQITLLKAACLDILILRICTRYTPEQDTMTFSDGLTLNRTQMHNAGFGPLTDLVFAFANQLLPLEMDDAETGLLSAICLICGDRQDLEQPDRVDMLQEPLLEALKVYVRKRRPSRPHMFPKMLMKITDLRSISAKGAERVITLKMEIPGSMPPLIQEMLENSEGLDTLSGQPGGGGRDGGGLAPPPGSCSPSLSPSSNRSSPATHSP

In the case of `CC(=O)OCC(C)OC(C)=O` (stereo not drawn), the result in [1], in assay [2], in assay [3], in assay [4], in [5] and in assay [6] was inactive. The molecule was called inactive in assay [7], in [8], in assay [9], in assay [10], in assay [11] and in assay [12]. For the same molecule, the result in [13], in assay [14], in assay [15], in [16] and in assay [17] was inactive.
As for `CC(C)CCCCCOC(=O)CCS`, the result in assay [1], in [2], in assay [18], in assay [4], in [5] and in [6] was inactive. Further, the call in [7], in assay [8], in assay [9], in assay [10], in assay [11] and in [12] was inactive. The call in assay [13], in assay [19], in [14], in assay [15], in assay [16] and in assay [17] was inactive.
As to `CC(C)COC(=O)C=Cc1ccccc1`, the molecule was classed as inactive in assay [1], in assay [2], in assay [3], in assay [18], in assay [5] and in assay [6]. For the same molecule, the result in assay [8], in [9], in assay [10], in [11], in assay [12] and in assay [13] was inactive. The call in [19], in assay [14], in [15], in assay [16] and in assay [17] was inactive. The AC50 in [4] was 139 µM (active).
`O=C(O)c1ccccc1Nc1cccc(C(F)(F)F)c1`: the molecule was called inactive in assay [1], in [2], in assay [18], in assay [5], in assay [6] and in assay [7]. Also, the molecule was classed as inactive in assay [8], in [10], in assay [11], in [12], in [13] and in [15]. Further, the outcome in assay [16] and in [17] was inactive. Besides, the results for the AC50 in assay [3], in assay [4] and in assay [9] were 9.37 µM (active), 60 µM (active) and 89.2 µM (active), respectively.
For the molecule `C=CC(=O)NC(C)(C)CS(=O)(=O)O`, the molecule was classed as inactive in assay [1], in assay [2], in assay [3], in [18], in assay [4] and in assay [5]. The molecule was called inactive in assay [7], in [8], in [9], in [10], in assay [11] and in assay [12]. For the same molecule, the molecule was called inactive in assay [13], in assay [19], in assay [14], in assay [15], in [16] and in assay [17]. Also, the AC50 in assay [6] is 15.8 µM (active).
Turning to `COc1ccc(-c2coc3cc(O)ccc3c2=O)cc1`, the result in assay [1], in assay [2], in assay [3], in assay [4], in assay [6] and in [8] was inactive. The molecule was called inactive in assay [10], in [11], in [12], in [19], in assay [14] and in [15]. For the same molecule, the molecule was classed as inactive in assay [16] and in assay [17]. Also, the values for the AC50 in assay [18] and in assay [13] were 20 µM (active) and 2.23 µM (active), respectively.
In the case of `C=C[C@](C)(O)CC[C@@H]1[C@@]2(C)CCCC(C)(C)[C@@H]2CC[C@@]1(C)O`, the outcome in [1], in [2], in [3], in assay [18], in assay [4] and in [5] was inactive. Besides, the molecule was classed as inactive in assay [6], in assay [7], in assay [8], in [9], in assay [10] and in assay [11]. The call in assay [12], in assay [13], in assay [19], in [14], in assay [16] and in assay [17] was inactive.

The AC50 is the midpoint of the concentration-response curve, whichever way the signal moves.
